The target of assay [1] is T1, Serine/threonine-protein kinase TBK1 (Homo sapiens) (UniProt Q9UHD2).
T1 sequence (whole entry): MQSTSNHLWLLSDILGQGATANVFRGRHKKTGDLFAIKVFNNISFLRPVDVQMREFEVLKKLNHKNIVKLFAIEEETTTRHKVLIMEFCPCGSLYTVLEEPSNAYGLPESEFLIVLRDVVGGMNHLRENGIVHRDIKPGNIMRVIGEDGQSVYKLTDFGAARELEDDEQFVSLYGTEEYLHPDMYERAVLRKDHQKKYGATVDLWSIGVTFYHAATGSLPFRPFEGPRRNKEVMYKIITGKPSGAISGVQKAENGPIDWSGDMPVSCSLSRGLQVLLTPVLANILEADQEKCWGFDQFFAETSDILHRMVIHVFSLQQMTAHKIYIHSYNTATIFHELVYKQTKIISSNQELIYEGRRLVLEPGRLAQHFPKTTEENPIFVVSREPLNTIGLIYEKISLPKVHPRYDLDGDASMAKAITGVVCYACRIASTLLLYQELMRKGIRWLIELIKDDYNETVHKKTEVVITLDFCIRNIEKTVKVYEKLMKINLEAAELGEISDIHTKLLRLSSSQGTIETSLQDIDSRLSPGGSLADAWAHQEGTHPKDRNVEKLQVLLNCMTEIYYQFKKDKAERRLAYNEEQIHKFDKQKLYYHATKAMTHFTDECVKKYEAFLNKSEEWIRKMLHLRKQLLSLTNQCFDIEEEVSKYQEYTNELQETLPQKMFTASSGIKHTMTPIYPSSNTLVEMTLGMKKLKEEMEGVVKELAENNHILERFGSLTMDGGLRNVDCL
Conditions: at 10 µM.

In assay [2] the target is T2, TGF-beta receptor type-1 (Homo sapiens) (UniProt P36897).
T2 sequence (whole entry): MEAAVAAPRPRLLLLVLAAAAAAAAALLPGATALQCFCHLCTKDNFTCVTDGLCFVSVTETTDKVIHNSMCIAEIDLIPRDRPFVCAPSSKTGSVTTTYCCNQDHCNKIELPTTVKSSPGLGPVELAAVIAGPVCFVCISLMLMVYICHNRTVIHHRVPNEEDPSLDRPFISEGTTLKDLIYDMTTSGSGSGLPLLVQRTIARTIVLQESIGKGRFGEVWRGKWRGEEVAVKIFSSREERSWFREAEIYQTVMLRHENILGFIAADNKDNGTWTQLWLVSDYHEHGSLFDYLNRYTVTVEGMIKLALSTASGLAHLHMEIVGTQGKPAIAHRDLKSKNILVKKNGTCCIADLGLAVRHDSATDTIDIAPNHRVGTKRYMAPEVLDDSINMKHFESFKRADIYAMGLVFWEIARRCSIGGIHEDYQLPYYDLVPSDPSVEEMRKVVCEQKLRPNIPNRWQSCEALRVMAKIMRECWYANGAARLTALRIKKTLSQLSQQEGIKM
The note with it: at 1 µM.

Assay [3] concerns the target T2, TGF-beta receptor type-1 (Homo sapiens). The note with it: at 10 µM.
In assay [4] the target is Insulin-like growth factor 1 receptor (Homo sapiens) (UniProt P08069). Conditions: at 1 µM.
Insulin-like growth factor 1 receptor (Homo sapiens), sequence (P08069 31-736 limits assumed): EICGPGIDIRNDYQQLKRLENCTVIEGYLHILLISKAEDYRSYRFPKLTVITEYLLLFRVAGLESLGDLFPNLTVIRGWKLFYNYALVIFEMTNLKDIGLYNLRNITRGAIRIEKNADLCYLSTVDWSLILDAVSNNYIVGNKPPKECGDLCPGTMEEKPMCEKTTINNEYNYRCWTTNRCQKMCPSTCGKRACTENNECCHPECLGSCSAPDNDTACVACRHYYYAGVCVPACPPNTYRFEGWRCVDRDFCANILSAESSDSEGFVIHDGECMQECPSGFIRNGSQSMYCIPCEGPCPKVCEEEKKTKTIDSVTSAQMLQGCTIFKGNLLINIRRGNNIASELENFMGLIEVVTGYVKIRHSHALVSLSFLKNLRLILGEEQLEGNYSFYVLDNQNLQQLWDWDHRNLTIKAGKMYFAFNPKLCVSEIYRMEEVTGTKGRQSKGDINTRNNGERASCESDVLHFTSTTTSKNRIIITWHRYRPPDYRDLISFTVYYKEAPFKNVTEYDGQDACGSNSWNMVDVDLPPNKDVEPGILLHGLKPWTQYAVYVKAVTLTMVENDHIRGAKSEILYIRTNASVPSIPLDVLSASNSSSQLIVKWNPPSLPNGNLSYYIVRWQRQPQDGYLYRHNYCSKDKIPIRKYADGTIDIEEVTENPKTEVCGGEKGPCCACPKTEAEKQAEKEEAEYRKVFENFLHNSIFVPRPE
Insulin-like growth factor 1 receptor (Homo sapiens), sequence (P08069 741-1367 limits assumed): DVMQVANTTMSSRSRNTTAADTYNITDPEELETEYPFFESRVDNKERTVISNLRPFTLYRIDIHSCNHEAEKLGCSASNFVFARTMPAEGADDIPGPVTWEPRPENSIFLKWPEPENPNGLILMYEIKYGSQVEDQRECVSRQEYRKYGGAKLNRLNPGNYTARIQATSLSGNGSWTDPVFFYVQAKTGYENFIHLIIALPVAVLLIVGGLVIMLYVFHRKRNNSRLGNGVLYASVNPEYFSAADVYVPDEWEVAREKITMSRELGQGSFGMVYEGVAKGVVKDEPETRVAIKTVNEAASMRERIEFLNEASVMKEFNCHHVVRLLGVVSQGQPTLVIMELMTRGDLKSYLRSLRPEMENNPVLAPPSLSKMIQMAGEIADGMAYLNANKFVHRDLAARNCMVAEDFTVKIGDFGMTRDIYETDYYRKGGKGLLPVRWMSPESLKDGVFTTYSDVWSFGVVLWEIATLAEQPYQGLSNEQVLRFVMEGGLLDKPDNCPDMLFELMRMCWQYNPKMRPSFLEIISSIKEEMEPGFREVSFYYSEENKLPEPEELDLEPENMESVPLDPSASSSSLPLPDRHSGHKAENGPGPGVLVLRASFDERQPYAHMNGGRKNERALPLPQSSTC
Assay [5] has the same target. Conditions: at 10 µM.
The target of assay [6] is T3, Inhibitor of nuclear factor kappa-B kinase subunit alpha (Homo sapiens) (UniProt O15111).
T3 sequence (whole entry): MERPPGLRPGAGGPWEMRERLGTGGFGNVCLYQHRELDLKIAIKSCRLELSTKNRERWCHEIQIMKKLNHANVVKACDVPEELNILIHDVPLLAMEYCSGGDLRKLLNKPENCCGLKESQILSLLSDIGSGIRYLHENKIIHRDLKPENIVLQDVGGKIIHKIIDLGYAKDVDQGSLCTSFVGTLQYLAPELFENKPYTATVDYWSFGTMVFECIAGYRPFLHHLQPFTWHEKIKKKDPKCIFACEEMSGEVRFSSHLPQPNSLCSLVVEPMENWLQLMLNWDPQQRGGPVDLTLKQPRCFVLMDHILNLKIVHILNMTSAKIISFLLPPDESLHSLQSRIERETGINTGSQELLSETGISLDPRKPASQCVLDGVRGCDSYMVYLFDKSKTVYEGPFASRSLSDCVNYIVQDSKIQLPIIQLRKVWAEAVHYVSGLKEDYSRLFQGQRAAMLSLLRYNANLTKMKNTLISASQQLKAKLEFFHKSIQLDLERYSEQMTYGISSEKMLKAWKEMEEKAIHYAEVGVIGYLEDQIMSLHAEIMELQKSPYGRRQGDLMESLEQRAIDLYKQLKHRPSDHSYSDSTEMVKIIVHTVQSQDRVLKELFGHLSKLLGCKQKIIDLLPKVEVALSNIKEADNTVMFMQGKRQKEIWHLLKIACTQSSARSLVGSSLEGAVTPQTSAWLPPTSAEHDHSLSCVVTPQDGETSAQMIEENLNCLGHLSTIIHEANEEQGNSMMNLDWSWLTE
The note with it: at 1 µM.

Assay [7] deals with T3, Inhibitor of nuclear factor kappa-B kinase subunit alpha (Homo sapiens). The note with it: at 10 µM.
For assay [8], the target named is T4, Inhibitor of nuclear factor kappa-B kinase subunit beta (Homo sapiens) (UniProt O14920).
T4 sequence (whole entry): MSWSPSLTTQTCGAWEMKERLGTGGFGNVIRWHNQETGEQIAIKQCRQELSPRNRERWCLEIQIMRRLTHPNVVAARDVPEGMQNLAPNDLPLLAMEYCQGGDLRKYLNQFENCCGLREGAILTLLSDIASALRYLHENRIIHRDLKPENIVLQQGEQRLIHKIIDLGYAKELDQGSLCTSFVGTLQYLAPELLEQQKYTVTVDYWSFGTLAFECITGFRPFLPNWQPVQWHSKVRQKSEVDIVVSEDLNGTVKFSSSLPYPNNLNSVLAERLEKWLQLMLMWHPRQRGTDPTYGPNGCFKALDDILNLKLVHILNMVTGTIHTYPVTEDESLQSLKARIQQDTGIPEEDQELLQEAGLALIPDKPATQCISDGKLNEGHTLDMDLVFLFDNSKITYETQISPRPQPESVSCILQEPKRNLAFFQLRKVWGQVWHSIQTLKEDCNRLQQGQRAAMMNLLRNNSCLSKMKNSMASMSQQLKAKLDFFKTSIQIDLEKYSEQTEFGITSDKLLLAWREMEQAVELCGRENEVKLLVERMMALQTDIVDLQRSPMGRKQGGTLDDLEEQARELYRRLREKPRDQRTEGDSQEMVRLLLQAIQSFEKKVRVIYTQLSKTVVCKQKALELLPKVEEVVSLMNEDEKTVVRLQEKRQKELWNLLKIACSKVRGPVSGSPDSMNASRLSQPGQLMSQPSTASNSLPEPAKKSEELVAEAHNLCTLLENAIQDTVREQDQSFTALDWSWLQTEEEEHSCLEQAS
Conditions: at 1 µM.

Assay [9] has as its target T4, Inhibitor of nuclear factor kappa-B kinase subunit beta (Homo sapiens). Conditions: at 10 µM.
Assay [10] addresses Insulin receptor (Homo sapiens) (UniProt P06213). Conditions: at 1 µM.

Insulin receptor (Homo sapiens), sequence (P06213 28-758 limits assumed): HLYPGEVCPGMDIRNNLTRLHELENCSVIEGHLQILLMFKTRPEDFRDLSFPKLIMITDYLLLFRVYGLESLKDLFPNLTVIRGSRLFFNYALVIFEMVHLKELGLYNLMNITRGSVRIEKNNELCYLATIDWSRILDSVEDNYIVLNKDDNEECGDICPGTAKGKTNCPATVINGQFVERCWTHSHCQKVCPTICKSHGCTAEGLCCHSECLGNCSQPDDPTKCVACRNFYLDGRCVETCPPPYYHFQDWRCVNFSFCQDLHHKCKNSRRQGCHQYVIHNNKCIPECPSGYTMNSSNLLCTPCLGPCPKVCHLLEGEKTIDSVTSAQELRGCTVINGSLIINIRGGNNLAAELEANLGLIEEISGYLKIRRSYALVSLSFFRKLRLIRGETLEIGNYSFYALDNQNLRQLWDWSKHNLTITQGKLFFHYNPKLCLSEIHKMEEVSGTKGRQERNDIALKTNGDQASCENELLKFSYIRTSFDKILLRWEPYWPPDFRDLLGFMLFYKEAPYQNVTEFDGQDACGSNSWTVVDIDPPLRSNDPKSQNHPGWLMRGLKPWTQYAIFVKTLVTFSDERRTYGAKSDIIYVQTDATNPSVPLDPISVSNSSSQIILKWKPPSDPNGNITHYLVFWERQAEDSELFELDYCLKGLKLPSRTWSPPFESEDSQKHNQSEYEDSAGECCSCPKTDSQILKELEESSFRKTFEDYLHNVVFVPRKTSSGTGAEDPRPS
Insulin receptor (Homo sapiens), sequence (P06213 763-1382 limits assumed): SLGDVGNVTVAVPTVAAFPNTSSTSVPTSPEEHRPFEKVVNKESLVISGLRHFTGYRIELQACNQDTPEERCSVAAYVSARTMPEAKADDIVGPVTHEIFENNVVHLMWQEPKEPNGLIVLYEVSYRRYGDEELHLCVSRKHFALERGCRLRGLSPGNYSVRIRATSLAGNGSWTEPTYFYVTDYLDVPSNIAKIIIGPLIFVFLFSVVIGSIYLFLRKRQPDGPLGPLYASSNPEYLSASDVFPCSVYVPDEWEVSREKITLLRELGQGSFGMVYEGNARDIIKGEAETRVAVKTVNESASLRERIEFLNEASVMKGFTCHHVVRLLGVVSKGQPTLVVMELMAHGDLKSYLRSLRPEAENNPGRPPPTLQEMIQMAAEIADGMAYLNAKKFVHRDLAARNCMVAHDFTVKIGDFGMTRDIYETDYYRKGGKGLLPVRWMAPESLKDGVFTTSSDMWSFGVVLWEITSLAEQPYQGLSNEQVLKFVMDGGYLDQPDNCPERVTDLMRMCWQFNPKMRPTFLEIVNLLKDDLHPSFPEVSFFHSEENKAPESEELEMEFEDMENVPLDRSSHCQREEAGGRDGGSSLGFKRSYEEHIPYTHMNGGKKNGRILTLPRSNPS

Consider `c1ccc2c(-c3ccncc3)c[nH]c2c1`, for which the residual activity in assay [1] was found to be 51%; in [2], 87%; in assay [3] it was 88%; in assay [4], 88%; in [5], 79%; in [6] it was 97%. Also, the residual activity stood at 69% in [7], 105% in [8], 73% in [9] and 110% in assay [10].
